Among the data in PubChem BioAssay (EPA / NIEHS) are outcome and AC50 values, retold here.

A short description of assay [1]: ATG_TCF_b_cat_CIS: Attagene CIS-FACTORIAL HepG2 Assay for human T-Cell-Factor with beta-catenin (TCF/b-cat) (AID 2282965). As to conditions: HepG2 TCF/beta-catenin cis-reporter transcription, actives raise or lower the signal. A digest of the protocol: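 Endogenous transcription factor activity is captured through cis-promoter reporter constructs transiently introduced into human HepG2 liver cells. Induced reporter mRNA is measured after 24 h and fitted bidirectionally relative to DMSO.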

Assay [2] in a line: ATG_TAL_CIS: Attagene CIS-FACTORIAL HepG2 Assay for human TAL Basal Promoter (AID 2282966).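 Also: background control endpoint measuring basal TAL promoter reporter mRNA not a specific factor.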 The following applies: HepG2 Attagene cis-factorial TAL promoter reporter; actives raise or lower the signal. A digest of the protocol:
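Endogenous transcription-factor activity is sensed in HepG2 cells through transfected cis-promoter reporter constructs. After 24 h dosing, reporter transcripts are quantified by RT-PCR and capillary electrophoresis. Gain or loss of signal is fitted relative to DMSO.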

Assay [3] in a line: ATG_TGFb_CIS: Attagene CIS-FACTORIAL HepG2 Assay for human Transforming Growth Factor (TGF) (AID 2282967). As to conditions: HepG2 Attagene CIS TGFb reporter, mRNA transcription; actives raise or lower the signal. The essentials:
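HepG2 cells transiently transfected with cis-promoter-driven multiple reporter units measure endogenous TF activity; reporter mRNA quantified at 24 h by RT-PCR, FAM labeling, HpaI digestion and capillary electrophoresis. Bidirectional fit vs DMSO.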

Assay [4] in a line: ATG_VDRE_CIS: Attagene CIS-FACTORIAL HepG2 Assay for human Vitamin D Receptor Element (VDRE) (AID 2282968). As to conditions: HepG2 VDRE cis-reporter transcription, actives raise or lower the signal. The essentials: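 Measures endogenous factor activity through cis-element-driven reporter transcripts in transiently transfected HepG2. Cells are treated 24 h; reporter mRNA is quantified by RT-PCR and capillary electrophoresis; fitting is bidirectional.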

Assay [5] deals with Estrogen receptor (Homo sapiens) (UniProt P03372). Description: ATG_ERa_TRANS: Attagene TRANS-FACTORIAL HepG2 Assay for human Estrogen Receptor alpha (ERa) (AID 2282970; active = hit-call score of the fitted dose curve at least 0.9, where 1 is the maximum). The following applies: HepG2 Attagene TRANS ERa GAL4 reporter, mRNA. The essentials:
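Transfected HepG2 cells carrying GAL4-UAS-driven reporter units were dosed for 24 hours. Total RNA was reverse-transcribed, reporter sequences PCR-amplified, FAM-labelled, HpaI-digested and resolved by capillary electrophoresis. Increases over DMSO control defined activity.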

Assay [6] deals with X-box-binding protein 1 (Homo sapiens) (UniProt P17861). Briefly: ATG_Xbp1_CIS: Attagene CIS-FACTORIAL HepG2 Assay for human X-box Binding Protein 1 (XBP1) (AID 2282972). As to conditions: HepG2 XBP1 cis-element reporter, Attagene multiplex; actives raise or lower the signal. A digest of the protocol: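 Changes in reporter transcript abundance, read by RT-PCR and capillary electrophoresis, reflect endogenous transcription factor activity. Transfected HepG2 cells received compound for 24 hours; DMSO defined baseline for bidirectional analysis.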

Assay [7] concerns the target Androgen receptor (Homo sapiens) (UniProt P10275). Briefly: ATG_AR_TRANS: Attagene TRANS-FACTORIAL HepG2 Assay for human Androgen Receptor (AR) (AID 2282973; active = hit-call score of the fitted dose curve at least 0.9, where 1 is the maximum). The following applies: HepG2 Attagene TRANS-FACTORIAL AR reporter transcription. The essentials:
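Transfected HepG2, 24 h treatment, chimeric NR-Gal4 driving GAL4-UAS reporters. mRNA induction by RT-PCR/capillary electrophoresis fluorescence; DMSO as negative control and baseline.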

A short description of assay [8]: ATG_M_19_TRANS: Attagene TRANS-FACTORIAL HepG2 Assay for M19 Transcription Factor (Internal Marker) (AID 2282974; active = hit-call score of the fitted dose curve at least 0.9, where 1 is the maximum). As to conditions: HepG2 Attagene TRANS-FACTORIAL M19 internal marker reporter. The essentials: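 24 h chemical exposure of transiently transfected HepG2 (MRTU library). RNA → oligo(dT) RT → PCR → 6-FAM labelling → HpaI cut → CE fluorescence. Positive-direction fit vs DMSO baseline; background internal-marker readout.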

Assay [9] has as its target Bile acid receptor (Homo sapiens) (UniProt Q96RI1). Briefly: ATG_FXR_TRANS: Attagene TRANS-FACTORIAL HepG2 Assay for Farnesoid X Receptor (FXR) (AID 2282979; active = hit-call score of the fitted dose curve at least 0.9, where 1 is the maximum;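 also: hits raise reporter mRNA above DMSO so AC50 marks FXR activation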). The following applies: HepG2 Attagene TRANS FXR-GAL4 reporter transcription. A digest of the protocol:
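Chimeric FXR-GAL4 activity in transiently transfected human HepG2 liver cells is scored as induction of reporter mRNA after 24 h of dosing. Detection uses RT-PCR with fluorescent labelling and capillary electrophoresis, with DMSO serving as baseline.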

Assay [10] is described as follows: ATG_GAL4_TRANS: Attagene TRANS-FACTORIAL HepG2 Assay for GAL4 (Internal Marker) (AID 2282976; active = hit-call score of the fitted dose curve at least 0.9, where 1 is the maximum). As to conditions: HepG2 Attagene TRANS GAL4 internal marker reporter. A digest of the protocol: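 Fluorescence from capillary electrophoresis of labelled RT-PCR products quantifies reporter mRNA induction after 24 h dosing of HepG2 cells carrying transfected GAL4-UAS reporter transcription units. Vehicle DMSO serves as baseline.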

For assay [11], the target named is Glucocorticoid receptor (Homo sapiens) (UniProt P04150). Description: ATG_GR_TRANS: Attagene TRANS-FACTORIAL HepG2 Assay for human Glucocorticoid Receptor (GR) (AID 2282978; active = hit-call score of the fitted dose curve at least 0.9, where 1 is the maximum;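 also: activators score as hits since higher reporter transcript over DMSO is fitted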). The following applies: HepG2 Attagene TRANS GR reporter, mRNA transcription. The essentials: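 Transient MRTU transfection of HepG2 (GAL4-UAS reporters, exogenous NR-GAL4 chimeras), 24 h dosing. Readout: reporter transcript via RT-PCR + capillary electrophoresis fluorescence. Positive direction vs DMSO baseline.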

For assay [12], the target named is Hepatocyte nuclear factor 4-alpha (Homo sapiens) (UniProt P41235). Description: ATG_HNF4a_TRANS: Attagene TRANS-FACTORIAL HepG2 Assay for human Hepatocyte Nuclear Factor 4 alpha (HNF4a) (AID 2282982; active = hit-call score of the fitted dose curve at least 0.9, where 1 is the maximum). As to conditions: HepG2 HNF4a transactivation reporter, mRNA readout. A digest of the protocol: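 Multiplexed reporter assay: transfected HepG2, 24 h exposure, total RNA → oligo(dT) RT → PCR → 6-FAM extension → HpaI digest → CE fluorescence. DMSO = negative control.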

Assay [13] in a line: ATG_M_06_TRANS: Attagene TRANS-FACTORIAL HepG2 Assay for M06 Transcription Factor (Internal Marker) (AID 2282983; active = hit-call score of the fitted dose curve at least 0.9, where 1 is the maximum). The following applies: HepG2 Attagene TRANS M06 internal marker reporter. The essentials: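 Human liver HepG2 cells bearing transiently transfected chimeric NR-GAL4 reporter units were treated with chemicals for 24 h. Total RNA was reverse-transcribed, reporter sequences amplified and labelled, then quantified by capillary electrophoresis. Activity was fitted upward relative to DMSO.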

Assay [14] can be described thus: ATG_M_32_TRANS: Attagene TRANS-FACTORIAL HepG2 Assay for M32 Transcription Factor (Internal Marker) (AID 2282984; active = hit-call score of the fitted dose curve at least 0.9, where 1 is the maximum;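 also: transcript level of a background control reporter unit measured by RT-PCR and capillary electrophoresis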). The following applies: HepG2 Attagene TRANS M32 internal marker reporter. The essentials: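 Cell-based TRANS-format assay in HepG2: exogenous chimeric GAL4 reporter units transiently expressed, compounds applied 24 h. Reporter mRNA detected by RT-PCR plus capillary electrophoresis; this readout is an internal background marker.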

In assay [15] the target is Steroid hormone receptor ERR1 (Homo sapiens) (UniProt P11474). Description: ATG_ERRa_TRANS: Attagene TRANS-FACTORIAL HepG2 Assay for human Estrogen-Related Receptor alpha (ERRa) (AID 2282971; active = hit-call score of the fitted dose curve at least 0.9, where 1 is the maximum). As to conditions: HepG2 Attagene TRANS reporter, ERRa transactivation. A digest of the protocol: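 HepG2 cells were transiently transfected with multiple GAL4-UAS reporter units, then dosed with compound for 24 h. Total RNA was reverse-transcribed, reporter cDNA PCR-amplified and fluorescently labelled, and fragments resolved by capillary electrophoresis; induction was compared with DMSO.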

Assay [16] addresses Nuclear receptor subfamily 4 group A member 2 (Homo sapiens) (UniProt P43354). Briefly: ATG_NURR1_TRANS: Attagene TRANS-FACTORIAL HepG2 Assay for human Nuclear Receptor Related Protein 1 (NURR1) (AID 2282985; active = hit-call score of the fitted dose curve at least 0.9, where 1 is the maximum). The following applies: HepG2 Attagene TRANS reporter, mRNA readout. The essentials: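 Measures transcriptional activation by an exogenous NR-Gal4 chimera in transfected HepG2 liver cells. After 24 h, reporter RNA is reverse-transcribed, amplified and resolved by capillary electrophoresis; DMSO defines baseline.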

Results filed as inconclusive are left out. The source made the active and inactive calls. The calls were made as follows, unless noted: active = hit-call score of the fitted dose curve at least 0.9, where 1 is the maximum; inactive = score below 0.9.

Sequence of X-box-binding protein 1 (Homo sapiens) (P17861 whole entry, looked up): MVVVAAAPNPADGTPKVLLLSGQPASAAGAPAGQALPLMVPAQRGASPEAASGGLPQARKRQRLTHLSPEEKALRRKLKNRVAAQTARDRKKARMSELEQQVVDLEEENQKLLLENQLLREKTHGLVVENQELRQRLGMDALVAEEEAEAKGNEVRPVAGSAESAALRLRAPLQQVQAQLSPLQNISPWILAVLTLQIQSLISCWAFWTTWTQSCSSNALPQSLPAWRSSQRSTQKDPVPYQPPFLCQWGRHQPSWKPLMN
Sequence of Glucocorticoid receptor (Homo sapiens) (P04150 whole entry, looked up, the tested form may be a part): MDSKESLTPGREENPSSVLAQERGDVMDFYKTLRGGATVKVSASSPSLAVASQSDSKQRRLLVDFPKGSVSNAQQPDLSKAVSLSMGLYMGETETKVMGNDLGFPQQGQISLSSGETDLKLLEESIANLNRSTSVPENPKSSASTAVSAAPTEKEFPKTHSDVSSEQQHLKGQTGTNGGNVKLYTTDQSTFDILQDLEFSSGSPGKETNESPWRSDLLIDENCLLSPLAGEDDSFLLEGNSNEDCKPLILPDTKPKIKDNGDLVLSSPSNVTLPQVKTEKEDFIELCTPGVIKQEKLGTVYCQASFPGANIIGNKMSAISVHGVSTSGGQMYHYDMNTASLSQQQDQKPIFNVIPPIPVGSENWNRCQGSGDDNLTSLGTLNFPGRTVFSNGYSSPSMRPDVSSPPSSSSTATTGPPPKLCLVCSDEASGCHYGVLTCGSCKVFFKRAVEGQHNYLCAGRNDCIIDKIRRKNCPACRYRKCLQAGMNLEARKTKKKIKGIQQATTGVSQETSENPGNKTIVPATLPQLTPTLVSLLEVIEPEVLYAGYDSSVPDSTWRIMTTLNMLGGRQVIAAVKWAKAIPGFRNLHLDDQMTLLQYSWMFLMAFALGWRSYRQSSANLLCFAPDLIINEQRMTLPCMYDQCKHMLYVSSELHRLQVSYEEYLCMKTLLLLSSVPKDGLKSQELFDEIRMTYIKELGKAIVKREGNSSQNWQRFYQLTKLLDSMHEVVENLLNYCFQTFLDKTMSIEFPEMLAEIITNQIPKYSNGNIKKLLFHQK
Sequence of Estrogen receptor (Homo sapiens) (P03372 whole entry, looked up, the tested form may be a part): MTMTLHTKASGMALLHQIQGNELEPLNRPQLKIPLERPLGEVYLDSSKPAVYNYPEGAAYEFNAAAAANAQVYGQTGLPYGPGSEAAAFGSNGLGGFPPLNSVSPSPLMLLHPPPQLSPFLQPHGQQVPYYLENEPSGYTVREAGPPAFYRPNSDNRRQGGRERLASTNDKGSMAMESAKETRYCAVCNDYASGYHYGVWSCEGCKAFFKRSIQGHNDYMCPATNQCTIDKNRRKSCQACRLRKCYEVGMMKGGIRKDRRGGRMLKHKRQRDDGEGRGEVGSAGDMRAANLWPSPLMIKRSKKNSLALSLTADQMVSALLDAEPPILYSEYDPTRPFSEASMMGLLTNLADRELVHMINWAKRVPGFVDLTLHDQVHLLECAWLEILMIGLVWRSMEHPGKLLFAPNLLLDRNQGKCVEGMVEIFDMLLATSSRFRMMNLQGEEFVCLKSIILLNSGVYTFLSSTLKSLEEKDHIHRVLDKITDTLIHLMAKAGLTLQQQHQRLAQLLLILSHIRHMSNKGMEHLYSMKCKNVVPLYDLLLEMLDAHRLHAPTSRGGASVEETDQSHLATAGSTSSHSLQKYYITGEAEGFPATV
Sequence of Androgen receptor (Homo sapiens) (P10275 whole entry, looked up, the tested form may be a part): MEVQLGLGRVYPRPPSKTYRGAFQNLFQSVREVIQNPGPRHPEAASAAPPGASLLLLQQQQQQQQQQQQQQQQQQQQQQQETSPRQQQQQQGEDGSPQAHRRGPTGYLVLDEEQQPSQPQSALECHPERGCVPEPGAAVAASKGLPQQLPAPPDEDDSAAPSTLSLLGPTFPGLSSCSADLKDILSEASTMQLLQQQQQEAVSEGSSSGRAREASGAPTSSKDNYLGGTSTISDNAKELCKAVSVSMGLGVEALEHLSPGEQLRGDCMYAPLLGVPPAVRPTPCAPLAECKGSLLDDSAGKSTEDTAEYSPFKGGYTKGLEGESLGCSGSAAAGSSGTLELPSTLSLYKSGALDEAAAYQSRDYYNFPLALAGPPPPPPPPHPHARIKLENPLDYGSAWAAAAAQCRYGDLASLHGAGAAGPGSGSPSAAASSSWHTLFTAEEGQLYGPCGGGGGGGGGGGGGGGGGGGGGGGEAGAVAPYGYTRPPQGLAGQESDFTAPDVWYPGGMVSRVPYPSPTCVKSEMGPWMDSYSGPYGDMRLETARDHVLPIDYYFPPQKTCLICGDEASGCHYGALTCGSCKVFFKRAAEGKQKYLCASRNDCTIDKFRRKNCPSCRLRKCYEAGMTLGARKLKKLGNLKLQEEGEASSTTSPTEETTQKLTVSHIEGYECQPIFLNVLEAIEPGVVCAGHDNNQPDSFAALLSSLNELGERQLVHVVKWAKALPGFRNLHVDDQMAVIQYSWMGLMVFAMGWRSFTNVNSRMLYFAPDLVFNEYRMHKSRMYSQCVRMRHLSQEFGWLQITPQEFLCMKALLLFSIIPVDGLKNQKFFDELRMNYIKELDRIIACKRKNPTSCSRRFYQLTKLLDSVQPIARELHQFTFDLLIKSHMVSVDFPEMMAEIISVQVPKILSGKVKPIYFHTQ
Sequence of Bile acid receptor (Homo sapiens) (Q96RI1 whole entry, looked up, the tested form may be a part): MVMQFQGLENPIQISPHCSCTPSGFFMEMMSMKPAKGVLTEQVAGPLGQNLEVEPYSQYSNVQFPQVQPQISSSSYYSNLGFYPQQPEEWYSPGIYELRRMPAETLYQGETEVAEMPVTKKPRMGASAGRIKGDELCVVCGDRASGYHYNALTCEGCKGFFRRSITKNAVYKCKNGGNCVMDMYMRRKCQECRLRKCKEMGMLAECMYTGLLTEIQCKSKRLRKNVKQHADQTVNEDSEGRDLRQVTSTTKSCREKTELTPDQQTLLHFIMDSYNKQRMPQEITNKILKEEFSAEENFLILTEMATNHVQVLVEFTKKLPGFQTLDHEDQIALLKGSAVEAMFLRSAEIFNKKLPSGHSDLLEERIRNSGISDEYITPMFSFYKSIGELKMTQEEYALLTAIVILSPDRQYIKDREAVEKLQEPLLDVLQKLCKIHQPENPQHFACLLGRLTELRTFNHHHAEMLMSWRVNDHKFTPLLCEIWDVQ
Sequence of Hepatocyte nuclear factor 4-alpha (Homo sapiens) (P41235 whole entry, looked up): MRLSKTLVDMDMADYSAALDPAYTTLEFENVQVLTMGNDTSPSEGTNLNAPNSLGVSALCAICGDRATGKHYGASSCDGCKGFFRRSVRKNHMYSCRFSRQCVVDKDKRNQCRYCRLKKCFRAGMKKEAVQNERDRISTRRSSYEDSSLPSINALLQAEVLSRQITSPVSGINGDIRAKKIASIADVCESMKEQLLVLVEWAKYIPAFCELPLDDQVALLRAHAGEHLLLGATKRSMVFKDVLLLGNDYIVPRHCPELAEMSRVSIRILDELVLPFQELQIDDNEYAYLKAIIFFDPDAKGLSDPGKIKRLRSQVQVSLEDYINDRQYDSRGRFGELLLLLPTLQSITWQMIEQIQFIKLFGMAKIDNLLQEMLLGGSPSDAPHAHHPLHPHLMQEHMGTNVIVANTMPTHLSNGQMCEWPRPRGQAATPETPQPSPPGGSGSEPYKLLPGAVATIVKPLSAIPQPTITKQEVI
Sequence of Nuclear receptor subfamily 4 group A member 2 (Homo sapiens) (P43354 whole entry, looked up, the tested form may be a part): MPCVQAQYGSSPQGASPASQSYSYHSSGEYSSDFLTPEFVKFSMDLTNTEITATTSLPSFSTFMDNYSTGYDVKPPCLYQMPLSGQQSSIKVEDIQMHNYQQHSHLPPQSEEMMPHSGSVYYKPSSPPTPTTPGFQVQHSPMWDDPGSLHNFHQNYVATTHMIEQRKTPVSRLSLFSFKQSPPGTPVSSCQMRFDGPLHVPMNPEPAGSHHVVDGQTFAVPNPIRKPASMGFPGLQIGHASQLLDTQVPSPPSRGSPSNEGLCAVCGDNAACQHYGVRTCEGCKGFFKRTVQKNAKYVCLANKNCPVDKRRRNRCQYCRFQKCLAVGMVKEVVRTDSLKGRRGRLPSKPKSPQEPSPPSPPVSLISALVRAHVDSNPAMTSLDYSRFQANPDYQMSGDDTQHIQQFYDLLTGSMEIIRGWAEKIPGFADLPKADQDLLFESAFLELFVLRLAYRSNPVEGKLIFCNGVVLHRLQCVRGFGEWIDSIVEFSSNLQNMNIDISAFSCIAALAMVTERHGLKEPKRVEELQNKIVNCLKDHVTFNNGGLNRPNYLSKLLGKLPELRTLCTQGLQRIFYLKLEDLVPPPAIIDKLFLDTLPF
Sequence of Steroid hormone receptor ERR1 (Homo sapiens) (P11474 whole entry, looked up, the tested form may be a part): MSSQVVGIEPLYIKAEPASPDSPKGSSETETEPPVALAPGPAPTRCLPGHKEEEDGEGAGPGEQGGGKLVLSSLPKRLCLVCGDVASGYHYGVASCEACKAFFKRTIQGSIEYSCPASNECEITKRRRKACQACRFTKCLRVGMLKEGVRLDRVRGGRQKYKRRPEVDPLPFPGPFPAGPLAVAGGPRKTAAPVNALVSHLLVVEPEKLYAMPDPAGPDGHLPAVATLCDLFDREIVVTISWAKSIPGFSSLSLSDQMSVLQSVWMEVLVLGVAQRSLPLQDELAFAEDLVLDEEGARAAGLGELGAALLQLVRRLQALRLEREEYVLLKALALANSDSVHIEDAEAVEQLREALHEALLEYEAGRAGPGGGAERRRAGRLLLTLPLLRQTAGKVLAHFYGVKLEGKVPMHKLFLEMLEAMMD

Consider `CCN(CC)c1ccccc1`, for which the call in assay [1], in assay [2], in assay [3], in assay [4], in [5] and in [6] was inactive. The result in assay [7] was inactive.
As to `CCCCc1ccccc1`, the compound was classed as inactive in assay [1], in assay [2], in [3], in assay [4], in assay [5] and in assay [6]. Moreover, the call in assay [8] and in assay [9] was inactive.
With `CCNc1nc(Cl)nc(NC(C)(C)C)n1`, the call in assay [1], in [2], in [3], in assay [4], in assay [6] and in assay [7] was inactive. The call in assay [10], in assay [11], in assay [9], in [12], in assay [13] and in assay [14] was inactive. Also, the AC50 in [5] is 1.54 µM (active).
As to `C=CC(=O)OCC(CC)(COC(=O)C=C)COC(=O)C=C`, the compound was called inactive in assay [1], in assay [2], in assay [5], in assay [15], in assay [6] and in [7]. Also, the compound was called inactive in assay [11] and in [13]. Moreover, the AC50 in assay [3] was 49.4 µM (active); in assay [4], 3.37 µM (active).
On to `C=C(C)C(=O)OCC1CO1` (configuration not stated), for which the call in [1], in assay [2], in [3], in assay [4], in assay [6] and in [10] was inactive. In addition, the call in [11], in [12], in [13] and in assay [14] was inactive.
Consider `O=C(O)CF`, for which the compound was classed as inactive in assay [1], in assay [2], in assay [3], in assay [4], in assay [6] and in assay [10]. For the same compound, the call in assay [13], in assay [14] and in [16] was inactive.
